A short description of assay [1]: qHTS assay to identify small molecule antagonists of the estrogen related receptor signaling pathway with the pleiotropic PPARgamma coactivator (PGC) from Tox21 10K library - cell viability counter screen (AID 1224840; active means well fitted cell-killing curve with a large enough effect in the repeat runs, not every such curve was filed as active; further: nearly all actives have a fitted effect of over 40% in size; further: potency means the concentration at half of the fitted maximal effect). Summed up:
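PGC/ERR cells (2,000/well) plated 6 h, then compound-treated for 17.5 h at 37 C. Viability measured by CellTiter-Fluor fluorescence after 30 min at 37 C, multiplexed with the pathway assay.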
Background: Quantitative high-throughput screening tests each substance at several concentrations.

Assay [2] can be described thus: qHTS assay to identify small molecule antagonists of the estrogen related receptor signaling pathway with the pleiotropic PPARgamma coactivator (PGC) from Tox21 10K library (AID 1224841; call rule not given here; further: actives are mostly falling curves and most rising ones were filed inactive; nearly all actives have a fitted effect of over 50% in size; further: potency means the concentration at half of the fitted maximal effect). In a few lines:
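PGC/ERR cell line, 2,000 cells/well, pre-incubated 6 hours at 37 C, then exposed to compounds for 18 hours at 37 C; luciferase read with One-Glo luminescence after 30 min at room temperature.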

Assay [3] can be described thus: qHTS assay to identify small molecule agonists of the estrogen related receptor signaling pathway with the pleiotropic PPARgamma coactivator (PGC) from Tox21 10K library (AID 1224842). Further: nearly all actives have a fitted effect of over 15% in size. In a few lines: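 PGC/ERR reporter cell line, 2,000 cells per well, incubated 6 h at 37 C before 23 nL compound in DMSO was added. After 18 h at 37 C, One-Glo luminescence read following 30 min at room temperature.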

Assay [4] addresses Thyrotropin receptor (Homo sapiens) (UniProt P16473). As to the kind of experiment: qHTS assay to identify small molecule agonists of the thyroid stimulating hormone receptor (TSHR) signaling pathway (AID 1224843; calls by dose curve; further: nearly all actives have a fitted effect of over 45% in size; further: potency means the concentration at half of the fitted maximal effect). Summed up:
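Steps: seed 800 TSHR-HEK293 cells per well; add test compound and hold 30 min at ambient temperature; dispense cAMP-d2 then anti-cAMP cryptate; incubate 1 h at ambient; measure fluorescence intensity.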

The nature of assay [5]: qHTS assay to identify small molecule agonists of the hypoxia (HIF-1) signaling pathway - cell viability counter screen (AID 1224844; calls by dose curve; further: nearly all actives have a fitted effect of over 50% in size; further: potency means the concentration at half of the fitted maximal effect). In a few lines: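 HRE-bla ME-180 cells, 2,000/well in 0.5% dialyzed FBS medium, treated 17 h at 37C with compounds. Viability read in the same wells as the bla reporter, by CellTiter-Glo luminescence after 30 min at room temperature.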
Assay [6] can be described thus: qHTS assay to identify small molecule agonists of H2AX (AID 1224845; active means well fitted activation curve with a large enough effect in the signal ratio in the repeat runs, not every such curve was filed as active; the % refers to the signal ratio; further: potency means the concentration at half of the fitted maximal effect). In a few lines:
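Wild-type CHO-K1 cells, plated overnight, exposed 3hr at 37C to 15 concentrations (0.76% DMSO final). Lysed, then HTRF anti-pH2AX (S139) cryptate and anti-H2AX-d2 antibodies, 24 hr room temperature; 665/620 nm emission read.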

Assay [7] can be described thus: qHTS assay to identify small molecule agonists of H2AX - cell viability counter screen (AID 1224847; calls by dose curve; further: nearly all actives have a fitted effect of over 30% in size; further: potency means the concentration at half of the fitted maximal effect). In a few lines:
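CHO-K1 cells plated overnight at 37C, then exposed 3 h at 37C to compounds at 15 concentrations (0.76% DMSO final). Viability by CellTiter-Glo luminescence after 30 min at room temperature.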

A short description of assay [8]: qHTS assay to identify small molecule antagonists of the estrogen related receptor (ERR) signaling pathway from Tox21 library (AID 1224848). Further: nearly all actives have a fitted effect of over 50% in size. Further: potency means the concentration at half of the fitted maximal effect. In a few lines: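 Luminescent reporter read-out (ONE-Glo) from NTP's ERR cell line after 18 h treatment at 37 C with DMSO-dissolved Tox21 compounds; cells pre-plated 6 h beforehand at 2,000 per well.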
The nature of assay [9]: qHTS assay to identify small molecule agonists of the estrogen related receptor (ERR) signaling pathway from Tox21 library (AID 1224849; calls by dose curve; further: nearly all actives have a fitted effect of over 15% in size). The note with it: ERR reporter cell line, ONE-Glo luciferase, 18 h; at 92.4 µM (top of the series) unless noted. Summed up:
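ERR reporter cells (NTP line) pre-incubated 6 hours at 37 C, then exposed to compounds for 18 hours at 37 C. ONE-Glo luciferase luminescence was read after 30 minutes at room temperature.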

Assay [10] in a line: qHTS RealTime-Glo MT Cell Viability Assay in HepG2 cells - 24 hour (AID 1224867). Further: nearly all actives have a fitted effect of over 50% in size. Further: potency means the concentration at half of the fitted maximal effect. In a few lines: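 HepG2 cells (600/well) were dispensed with RealTime-Glo reagents, incubated 5 h at 37 °C, then treated with compounds in DMSO for up to 40 h. Nonlytic NanoLuc luminescence reflecting viable cells was read at each stated time point.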
The nature of assay [11]: qHTS RealTime-Glo MT Cell Viability Assay in HEK293 cells - 32 hour (AID 1224868). Further: nearly all actives have a fitted effect of over 50% in size. Further: potency means the concentration at half of the fitted maximal effect. Summed up:
(§1)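 HEK293 cells seeded with NanoLuc/prosubstrate reagent, rested 5 h at 37 C, then dosed and kept at 37 C up to 40 h. Nonlytic real-time luminescence from viable cells read at 0, 8, 16, 24, 32 and 40 h.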

Assay [12] in a line: A CellTox Green Cytotoxicity Assay to monitor cytotoxicity in HEK293 cells - 0 hour (AID 1224869). Further: nearly all actives have a fitted effect of over 50% in size. In a few lines: (§2)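 HEK293 cells, 600/well, were preincubated 5 hours and then exposed to compounds at 37 C for up to 40 hours. A cell-impermeant cyanine dye staining dead-cell DNA was read by fluorescence at 0, 8, 16, 24, 32 and 40 h time points.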
A short description of assay [13]: qHTS RealTime-Glo MT Cell Viability Assay in HepG2 cells - 40 hour (AID 1224870). Further: nearly all actives have a fitted effect of over 50% in size. Further: potency means the concentration at half of the fitted maximal effect. Summed up:
(§3)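 HepG2 cells (600/well) mixed with RealTime-Glo MT reagent, settled 5 h at 37 C/5% CO2 before compound addition. Nonlytic NanoLuc luminescence from viable-cell prosubstrate reduction read repeatedly during 40 h treatment at 37 C.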

A short description of assay [14]: A CellTox Green Cytotoxicity Assay to monitor cytotoxicity in HEK293 cells - 40 hour (AID 1224871). Further: nearly all actives have a fitted effect of over 45% in size. Further: potency means the concentration at half of the fitted maximal effect. Summed up:
as §2

Assay [15] can be described thus: qHTS RealTime-Glo MT Cell Viability Assay in HEK293 cells - 40 hour (AID 1224874). Further: nearly all actives have a fitted effect of over 50% in size. Further: potency means the concentration at half of the fitted maximal effect. The note with it: RealTime-Glo luminescence; max response: stronger effect = lower value. Summed up: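 600 cells/well were plated with the nonlytic NanoLuc/prosubstrate reagent, pre-incubated 5 h, then given 23 nL of compound in DMSO. Incubation at 37 C for 40 h, with luminescence from viable-cell-reduced substrate read repeatedly from 0 h.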

A short description of assay [16]: A CellTox Green Cytotoxicity Assay to monitor cytotoxicity in HEK293 cells - 24 hour (AID 1224875). Further: nearly all actives have a fitted effect of over 45% in size. Further: potency means the concentration at half of the fitted maximal effect. Summed up:
as §2

Assay [17] is described as follows: A CellTox Green Cytotoxicity Assay to monitor cytotoxicity in HepG2 cells - 16 hour (AID 1224876). Further: nearly all actives have a fitted effect of over 45% in size. Further: potency means the concentration at half of the fitted maximal effect. Summed up:
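HepG2 cells, 600/well, preincubated 5 h with CellTox Green dye, then exposed to Tox21 compounds in DMSO at 37 C for up to 40 h. Dead-cell DNA fluorescence read at the indicated time point.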

Assay [18] in a line: qHTS assay to identify small molecule agonists of the hypoxia (HIF-1) signaling pathway (AID 1224846; active means well fitted activation curve with a large enough effect in the signal ratio in the repeat runs, not every such curve was filed as active; the % refers to the signal ratio). In a few lines: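 HRE-bla ME-180 beta-lactamase reporter cells in medium with 0.5% dialyzed FBS, pre-incubated 5 h then exposed to compounds 17 h at 37C, 5% CO2; reporter induction read with CCF4-AM FRET substrate.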
A short description of assay [19]: qHTS RealTime-Glo MT Cell Viability Assay in HepG2 cells - 8 hour (AID 1224873). Further: nearly all actives have a fitted effect of over 55% in size. Further: potency means the concentration at half of the fitted maximal effect. Summed up: as §3
The nature of assay [20]: qHTS RealTime-Glo MT Cell Viability Assay in HEK293 cells - 16 hour (AID 1224872). Further: nearly all actives have a fitted effect of over 50% in size. Further: potency means the concentration at half of the fitted maximal effect. Summed up: as §1

This is an account of results in PubChem BioAssay (Tox21).

Values without a mark were called inactive. Records with an inconclusive call do not appear. Activity calls are given as the source filed them. Unless noted, the call rests on the fitted dose curve; in most records, active means well fitted curve in the direction sought with a large enough effect in the repeat runs; inconclusive means weak or mixed curves; inactive means no such curve, though single readings can be large; an effect the other way counts as inactive or inconclusive.
On the % scale 0 is the no-effect control and ±100 the full control effect.

Sequence of Thyrotropin receptor (Homo sapiens) (P16473 whole entry, looked up): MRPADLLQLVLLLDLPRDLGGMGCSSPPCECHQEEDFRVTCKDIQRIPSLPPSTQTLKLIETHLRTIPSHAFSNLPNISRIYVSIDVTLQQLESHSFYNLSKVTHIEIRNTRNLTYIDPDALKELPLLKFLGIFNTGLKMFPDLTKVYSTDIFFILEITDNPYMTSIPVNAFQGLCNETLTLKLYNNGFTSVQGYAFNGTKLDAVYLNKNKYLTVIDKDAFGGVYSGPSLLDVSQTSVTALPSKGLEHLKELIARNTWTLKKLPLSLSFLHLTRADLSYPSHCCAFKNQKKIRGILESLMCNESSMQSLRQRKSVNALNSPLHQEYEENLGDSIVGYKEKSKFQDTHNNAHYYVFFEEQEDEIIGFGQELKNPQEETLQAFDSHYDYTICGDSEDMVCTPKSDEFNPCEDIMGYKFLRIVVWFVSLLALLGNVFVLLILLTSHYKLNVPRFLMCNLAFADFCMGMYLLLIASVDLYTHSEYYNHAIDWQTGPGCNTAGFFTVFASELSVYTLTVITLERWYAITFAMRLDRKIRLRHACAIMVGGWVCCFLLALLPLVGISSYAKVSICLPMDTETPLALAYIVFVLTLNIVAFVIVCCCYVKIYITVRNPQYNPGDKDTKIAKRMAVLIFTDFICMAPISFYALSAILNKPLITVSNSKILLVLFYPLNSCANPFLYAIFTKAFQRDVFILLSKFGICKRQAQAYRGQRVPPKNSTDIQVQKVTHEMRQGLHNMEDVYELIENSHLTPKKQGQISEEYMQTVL

Consider `Cn1ccnc1`, for which the Potency entry in assay [1], in assay [2], in [3], in assay [4], in assay [5] and in assay [6] was “inactive” each time. For the same molecule, the Potency result in assay [7], in assay [8], in assay [10], in assay [11], in assay [12] and in assay [13] was “inactive” in each case. The Potency result in assay [14], in assay [16] and in assay [17] was “inactive” in each case. Further, the activity change, positive = activation in [9] is 1.09%. Further, the max response in [15] is 9.06%.
As for `CC(C)C(=O)C(C)C`, the Potency result in assay [1], in [2], in assay [3], in [4], in assay [5] and in [6] was “inactive” in each case. For the same molecule, the Potency result in [18], in [7], in assay [8], in assay [10], in [11] and in [12] was “inactive” throughout. The Potency result in [13], in assay [14], in assay [19], in assay [16] and in assay [17] was “inactive” throughout. In addition, the activity change, positive = activation in [9] was 1.37%. Moreover, the max response in assay [15] is 8.37%.
Turning to `CC(c1cc(C(C)(C)C)cc(C(C)(C)C)c1O)c1cc(C(C)(C)C)cc(C(C)(C)C)c1O`, the Potency entry in [1], in assay [2], in [3], in assay [4], in assay [5] and in assay [18] was “inactive” throughout. For the same molecule, the Potency entry in assay [7], in assay [10], in [12], in assay [13], in assay [14] and in [19] was “inactive” each time. For the same molecule, the Potency entry in assay [16] and in [17] was “inactive” in each case. Further, in [15], the Potency was 19.5 µM (active).
Consider `O=[N+]([O-])c1ccc(O)c2ncccc12`, for which the Potency in assay [1] was 10.6 µM (active); in assay [2], 5.31 µM (active); in [8] it was 5.31 µM (active); in assay [14] it was 9.52 µM (active); in assay [15] it was 9.52 µM (active). Moreover, the Potency result in assay [3], in [4], in [5], in assay [7], in assay [10] and in assay [12] was “inactive” throughout. The Potency entry in [13] and in assay [16] was “inactive” each time. In addition, in assay [9], the activity change, positive = activation was -55.9% [at 42.5 µM].
As to `Oc1ccc(C2(c3ccc(O)c(C4CCCCC4)c3)CCCCC2)cc1C1CCCCC1`, the Potency was 61.1 µM (active) in [1]; 54.5 µM (active) in [2]; 6.86 µM (active) in [4]; 12.3 µM (active) in assay [5]; 22.5 µM (active) in assay [6]; 22.5 µM (active) in assay [7]. For the same molecule, the Potency in assay [8] was 38.6 µM (active); in assay [10] it was 34.7 µM (active); in assay [11], 38.9 µM (active); in assay [13], 34.7 µM (active); in assay [20], 43.6 µM (active); in assay [19], 43.6 µM (active). Moreover, the values for the Potency in assay [15] and in [17] were 24.5 µM (active) and 34.7 µM (active), respectively. The Potency result in [3], in assay [12] and in assay [16] was “inactive” in each case.
As to `O=C1CCCCCCCCCCCCCC1`, the Potency result in assay [1], in [2], in [3], in [4], in assay [7] and in assay [8] was “inactive” in each case. In addition, the Potency entry in [10], in [11], in assay [12], in [13], in assay [20] and in assay [19] was “inactive” throughout. The Potency entry in assay [17] was “inactive”. Further, the Potency in assay [14] and in assay [16] was 43.6 µM (active) in each case. In addition, the max response in assay [15] was -11.7%.
`Nc1ccc(F)c([N+](=O)[O-])c1`: the Potency result in assay [1], in [3], in assay [4], in assay [5], in assay [6] and in [18] was “inactive” throughout. Further, the Potency entry in assay [7], in assay [10], in assay [11], in assay [12], in [13] and in assay [14] was “inactive” throughout. For the same molecule, the Potency result in [20], in assay [19], in assay [16] and in [17] was “inactive” in each case. The figures for the Potency in assay [2] and in [8] were 30.6 µM (active) and 34.4 µM (active), respectively. Also, in [9], the activity change, positive = activation was -30.4%. In addition, the max response in assay [15] was 4.61%.
